# Test results: the supplement of paper PMC6555819
# Tests used:
# Assay in all cases: PBM binding z-score (relative to random genomic background probes); higher = stronger binding; sequences stand for … in GC…GCGATTGACAGCGTAGAATGAAGG
# [1] = tested on: FXR:RXRa (NR concentration 270 nM, RXRa partner concentration 90 nM)
# Method in brief: (§1)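 Random background probes are the reference for binding z-scores. These scores derive from regression-normalized fluorescence on custom Agilent 4×180K protein-binding microarrays incubated 1 h with ligand-free nuclear receptor dimers. Binding was detected with antibodies against each partner (one per run).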
# [2] = tested on: LXRa:RXRa (NR concentration 270 nM, RXRa partner concentration 90 nM)
# Method in brief: as §1
# [3] = tested on: LXRa homodimer (NR concentration 270 nM)
# Method in brief: as §1
# [4] = tested on: LXRb:RXRa (NR concentration 270 nM, RXRa partner concentration 90 nM)
# Method in brief: as §1
# [5] = tested on: LXRb homodimer (NR concentration 270 nM)
# Method in brief: as §1
# [6] = tested on: PPARa:RXRa (NR concentration 270 nM, RXRa partner concentration 90 nM)
# Method in brief: as §1
# [7] = tested on: PPARg:RXRa (NR concentration 180 nM, RXRa partner concentration 90 nM)
# Method in brief: as §1
# [8] = tested on: PPARg:RXRa 270nM:90nM, anti-RXR (NR concentration 270 nM, RXRa partner concentration 90 nM)
# Method in brief: as §1
# [9] = tested on: PPARg:RXRa 30nM:10nM, anti-RXR (NR concentration 30 nM, RXRa partner concentration 10 nM)
# Method in brief: as §1
# [10] = tested on: PPARg:RXRa 90nM:30nM, anti-RXR (NR concentration 90 nM, RXRa partner concentration 30 nM)
# Method in brief: as §1
Sequence,PBM binding z-score [1],PBM binding z-score [2],PBM binding z-score [3],PBM binding z-score [4],PBM binding z-score [5],PBM binding z-score [6],PBM binding z-score [7],PBM binding z-score [8],PBM binding z-score [9],PBM binding z-score [10]
TCGAGTAGGTTACCAATTGGGCATTCAGCTTTCT,0.0774,0.268,-0.567,0.437,-0.954,0.973,-0.0221,1.3,0.909,1.06
CATTACGGGTCAAGGTTATAGCACGGGTGGTACG,5.89,5.21,1.53,3.61,1.18,5.27,5.67,5.45,2.22,4.39
TAGCCTAGGTCATGCGGGCCAGTAGAGTGTCGGC,4.11,3.32,-0.00774,1.64,-0.216,3.58,1.91,2.64,0.154,1.57
CCTTACGGGTCACTCCCGGTTATAGCATCGGAGT,4.78,7.33,2,4.66,0.279,4.23,2.63,3.52,0.522,2.33
CCAGACAGGTGAGAAGATAACTCAGCCTCGATTA,0.0426,0.15,-0.0638,-0.14,-0.471,-0.179,0.576,-0.087,-0.116,0.155
CGAACTAGGTCATTGACAGGACTGTGAATAGTAA,4.46,2.5,0.131,1.81,0.103,4.71,7.38,6.1,4.05,5.52
CAAACTAGGTCAAGGTCAAAGTCGGTTTGTGCCA,6.65,5.95,4.23,4.67,1.63,6.12,9.81,8.12,7.05,8.27
GTACCAAGGTGAATAGGTCGTTGAGGAGTAGGCG,0.778,0.909,0.0544,0.533,-0.56,2.32,1.22,1.67,0.113,1.14
AGAATGAGGTTAAGAGCAGGGAAACAGAATACAT,2.07,1.9,-0.281,1.52,-0.266,3.4,1.98,2.15,0.589,1.22
ACTAGTTGGTCAGCTGAAGTCACACACAATTCGG,-0.0902,-0.0916,0.115,0.118,0.19,-0.0344,0.754,0.0912,-0.0266,0.0351
TATACAGGGTCAAGGGCCAGAGTACGAATGTCGA,6.63,5.65,1.91,4.4,2.42,5.8,7.15,6.47,3.84,5.91
AGTCAAAGTTCACTAGGTACCGTAAGATTCAGCT,4.67,5.23,3.18,3.05,0.945,4.23,5.85,6.01,2.8,5.22
CGTTAAAGTTCAAGGTAACGTAACAGAAAGCAGC,6.06,5.3,2.94,3.2,1.15,4.56,3.3,4.01,1.81,3.27
CGTCAAAGTTCAACTAAGGCAACGTAAAGCACGC,6.41,6.09,3.57,3.9,1.79,4.93,4.8,5.53,1.96,4.18
CCTGCTAGGTCATGGCCAGCTAATCTACAGTATG,3.55,2.55,0.0955,1.76,-0.401,3.99,2.7,3,0.634,2.16
CGTAGTTGGTCAGGAGGTCACACACCGGATATGA,3.37,3.49,2.03,3.36,0.65,4.17,2.96,4.01,1.36,3.36
GCTGCTAGCTCAACTGATGGTCAGCTAAAGCTCG,-0.673,-0.959,-0.842,-1.01,-1.05,-1.23,-0.747,-1.13,-1.24,-1.15
CCTACTGGGGCATCAGGTCATTGATATCAACGTT,1.51,1.23,1.04,1.47,-0.819,3.15,4.22,4.7,2.26,4.13
CGAATTAGGTCATTGACAGGACAGTGAATAGTAA,4.67,3.39,0.61,2.55,0.269,4.89,6.83,6.02,3.62,5.68

Sequence,PBM binding z-score [1],PBM binding z-score [2],PBM binding z-score [3],PBM binding z-score [4],PBM binding z-score [5],PBM binding z-score [6],PBM binding z-score [7],PBM binding z-score [8],PBM binding z-score [9],PBM binding z-score [10]
CCGACTGGGGCAAAGGTTCCCATACTCAGTACGA,-0.153,-0.12,-0.431,-0.0438,-1.02,3,7.57,6.87,6.55,6.97
CCATACGGGTCAAGGTTATAGCACGGGTGGTACG,5.13,3.28,0.265,2.54,-0.237,4.84,4.87,4.32,1.07,3.23
GCTGCTAGGTCAACCGATGGTCAGCTAAAGCTCG,3.72,2.83,-0.00824,1.67,-0.103,3.53,2.64,3,0.428,1.82
TGAATGAGGGTATAAGATCAGGGAACGTTGCAAA,0.413,0.344,-0.145,0.00334,0.501,0.874,0.576,1.23,1.11,0.839
CCGACTGGTGCAAGGTTACCATAACGCACAGCCA,-0.035,0.459,-0.262,0.654,-1.22,0.831,0.89,0.462,-0.236,0.039
AGTCAAAGTTCACTAGGTAACGTGAGATTCAGCT,4.64,4.79,2.64,2.71,0.742,4.57,7.14,6.33,3.41,5.47
AATACAGGGTCACTATGCCAGAGTAGGTACGAAT,5.56,4.68,1.16,3.79,1.06,5.44,6.37,4.87,2.05,3.73
ACAGACAGGTGATGAAGGTAACTCTGGCTATCAT,-0.247,-0.358,-0.109,-0.536,-0.538,-0.229,0.485,-0.185,0.143,0.132
AGAACGAGGGCACGCAGAGTTGATAGCAGAGTAG,1.14,0.811,-0.396,0.439,-0.647,2.54,2.51,2.28,0.386,1.35
GATACAGGGTCAGCTAGCGGCCAGAGTATGGAAA,4.95,2.67,-0.847,2.34,-0.774,4.56,3.77,3.29,0.52,2.01
ATCGAAAGGTCGTGAGGCGAGTATACAGAAAGGC,5.83,4.11,0.273,3.21,0.391,5.07,3.85,4.18,1.56,2.61
GGAACTAGGGCATTCGAGTTGATAGCATGGCGAT,0.225,0.214,-0.0911,-0.433,-0.474,2.54,3.49,3.04,0.86,1.91
CCTATTAGTTGACCATAAGGGCATCCGAAGCTCG,0.924,0.501,0.549,0.384,0.423,0.26,0.493,0.533,-0.0651,0.145
CACACAGGGTCAGCTAGGCCAGAGTAGGGACGGC,4.77,2.64,-0.0558,2.18,0.152,4.32,3.21,2.62,0.502,1.62
AGAATGAGCTTATTAAGATCAGGGAATTGCGGTC,-0.612,-0.88,-0.374,-0.82,-0.756,-0.52,0.00552,-0.444,-0.148,-0.365
CAAACTAGGTCACGAAAGGTCTAAGTCGAATGAC,4.46,4.6,0.351,3.17,0.461,5.52,9.08,7.4,5.87,7.6
TCTTGTAGACCAAAGGTTAAGAAAGCCGAAGCCT,1.29,1.9,-0.151,1.82,-0.338,4.78,8.36,8.52,8.06,9.8
TAGCCTAGGTTAGATCGGGCCAGTATACGCTATA,0.436,-0.519,-0.629,-0.408,-0.862,-0.226,0.102,-0.562,-0.333,-0.187
AGAACGAGGGCAATGAATTGATAGCACGGGTGGC,0.314,0.102,-0.259,0.0164,-0.479,1.32,1.27,0.732,0.112,0.346
